# Data as given in PubChem BioAssay.
# Results with a measured potency or affinity are listed apart. Results filed as inconclusive are left out. A number with no mark means an inactive call.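 How the source made its calls: active means falling signal with fitted half-maximal potency no higher than twice the top valid tested dose; inconclusive means poor fit quality, or flat fit spanning -70% to -30%; inactive means potency over limit, rising signal, or flat fit inside 30%.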
# Assay: fungal growth arrest, C. neoformans – Alamar Blue, cherry-picks, dose response (AID 686998)
# Settings: Cryptococcus neoformans growth, 24 h; series mostly up to 35 µM; activity change, negative = inhibition: at the top concentration
row,SMILES,"activity change, negative = inhibition"
1,CO[C@H]1CN(C)C(=O)c2cc(NS(=O)(=O)CC(F)(F)F)ccc2OC[C@H](C)N(Cc2cccnc2)C[C@@H]1C,46.2%
2,C[C@@H]1CCCCO[C@@H](CN(C)Cc2ccc(C(F)(F)F)cc2)[C@@H](C)CN([C@@H](C)CO)C(=O)c2cc(NS(=O)(=O)c3cn(C)cn3)ccc2O1,-28.5% [at 30 µM]
3,CCNC(=O)Nc1ccc2c(c1)C(=O)N(C)[C@H]1CC[C@H](CC(=O)N[C@@H](C)c3ccccc3)O[C@H]1CO2,26.3%
4,C/C=C/c1cnc2c(c1)C(=O)N([C@@H](C)CO)C[C@@H](C)[C@@H](CN(C)C(=O)C1CCCCC1)O2,-31.5%
5,COc1ccc(S(=O)(=O)Nc2ccc3c(c2)C(=O)N([C@H](C)CO)C[C@@H](C)[C@@H](CN(C)C(=O)Nc2ccccc2)O3)cc1,38.1%
6,Cc1cc(C(=O)Nc2cccc3c2O[C@H](CN(C)S(=O)(=O)c2ccccc2)[C@H](C)CN([C@H](C)CO)C3=O)n(C)n1,31.2%
7,CNC(=O)C[C@H]1CC[C@H]2[C@@H](COc3ccc(NC(=O)Nc4ccccc4)cc3C(=O)N2C)O1,3.9%
8,CCNC(=O)Nc1ccc2c(c1)C(=O)N(C)[C@@H]1CC[C@H](CC(=O)N[C@@H](C)c3ccccc3)O[C@@H]1CO2,27.6%
9,CC(=O)N1[C@H](CO)[C@H](c2ccc(-c3ccccc3)cc2)[C@H]1CNC(=O)C1CC1,-7.67%
10,CCC(=O)N1C[C@H](O)COC[C@@H]2O[C@@H](CC(=O)NCc3ccccc3Cl)CC[C@H]21,-29.3%
11,C[C@@H]1CN([C@@H](C)CO)C(=O)c2cccc(NC(=O)c3ccncc3)c2O[C@H]1CN(C)C(=O)Nc1ccccc1,-25%
12,CN1C(=O)N[C@@H]2c3ccccc3O[C@@]1(C)[C@@H]2COC(=O)c1ccccc1,-25.3%
13,C[C@@H]1CN([C@H](C)CO)C(=O)c2cc(NC(=O)CCC(F)(F)F)ccc2O[C@@H](C)CCCCO[C@@H]1CN(C)C(=O)c1ccncc1,-24.9%
14,COc1ccccc1CNC(=O)C[C@@H]1C[C@H]2c3cc(NC(=O)Nc4ccccc4F)ccc3O[C@H]2[C@@H](CO)O1,10.6%
15,O=C(NCC[C@H]1CC[C@H](NS(=O)(=O)c2ccc(F)cc2)[C@@H](CO)O1)c1ccc2c(c1)OCO2,-16.6%
16,O=C(NCc1ccc(F)cc1)C1C2C=CC3(CN(Cc4cccnc4)C(=O)C13)O2 (configuration not stated),5.61%

row,SMILES,"activity change, negative = inhibition"
1,COc1ccccc1CNC(=O)C[C@@H]1C[C@@H]2c3cc(NC(=O)Nc4ccccc4F)ccc3O[C@@H]2[C@H](CO)O1,42.6%
2,O=C(C[C@H]1C[C@@H]2c3cc(NC(=O)CC4CC4)ccc3O[C@@H]2[C@@H](CO)O1)NCc1cccc(F)c1,29.3%
3,CCCNC(=O)C[C@H]1C[C@H]2c3cc(NC(=O)Nc4ccc(OC)cc4)ccc3O[C@H]2[C@@H](CO)O1,6.02%
4,Cc1ccc(S(=O)(=O)N[C@@H]2CCCN(Cc3cccc(OCCO)c3)C2)cc1,10.5% [at 28.5 µM]
5,COc1ccccc1CNC(=O)C[C@@H]1CC[C@@H]2[C@H](COC[C@@H](O)CN2Cc2ccccc2)O1,-24.6%
6,C[C@@H]1CN([C@@H](C)CO)C(=O)c2cc(NC(=O)CCN3CCOCC3)ccc2O[C@@H]1CN(C)Cc1ccc(C(=O)O)cc1,-43.2%
7,C[C@H]1CN([C@@H](C)CO)C(=O)c2cc(Br)cnc2O[C@@H]1CN(C)Cc1ccccn1,26.4%
8,Cc1cc(C)c(NC(=O)C2CCCCN2C)c(C)c1 (configuration not stated),-44%
9,COCC(=O)Nc1ccc2c(c1)C(=O)N(C)C[C@@H](OC)[C@H](C)CN(Cc1ccccc1)[C@@H](C)CO2,-33.4%
10,COc1ccc(-n2ncc3c(SCC(=O)OC(C)C)ncnc32)cc1,-3.28%
11,Cc1noc(C)c1S(=O)(=O)Nc1ccc2c(c1)C(=O)N([C@H](C)CO)C[C@@H](C)[C@H](CN(C)Cc1ccccc1)OCCCC[C@H](C)O2,-2.38%
12,O=C(NC1CCCC1)N1CCCCN2[C@H](CO)[C@@H](c3ccc(-c4cncnc4)cc3)[C@H]2C1,61.5%
13,C[C@H](CO)N1C[C@H](C)[C@@H](CN(C)Cc2cccc(C(F)(F)F)c2)OCc2cnnn2CCCC1=O,-4.87%
14,C[C@H](NC(=O)C[C@@H]1CC[C@@H]2[C@H](COC[C@@H](O)CN2C(=O)Nc2cccc(F)c2)O1)c1ccccc1,13.1%
15,O=C(C[C@@H]1C[C@@H]2c3cc(NC(=O)Nc4ccc(F)cc4)ccc3O[C@@H]2[C@@H](CO)O1)NCC1CC1,63.9% [at 30 µM]
16,C[C@@H]1CCCCO[C@H](CN(C)C(=O)c2ccccc2)[C@@H](C)CN([C@@H](C)CO)C(=O)c2cc(NC(=O)c3ccccc3)ccc2O1,-43.7%
